Screens deposited in PubChem BioAssay by several laboratories.
M1 agonist: activates the M1 muscarinic receptor. 64,000 compounds, 3% hits. CHO-M1 cells, Fluo-4 calcium fluorescence, agonist mode; active compounds read high. B-score at 10 µM;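 active = fluorescence rise, raw or as B-score row- and column-corrected plate score, outside the 99.7% band of its plate's samples, either direction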
Cav32 inh: inhibitors of human Cav3.2 T-type calcium channel | O95180 | Cav3.2-expressing cells, Fluo-4 calcium fluorescence FDSS; active compounds read low | B-score at 10 µM | 100,000 compounds, 4% hits | AID 449739;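 active = single-dose well whose peak fluorescence ratio is a statistical outlier from its plate by either plate-standardised score or position-corrected B-score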
PLAP activator: activates human placental alkaline phosphatase. activation fold at 20 µM. purified PLAP enzyme, luminescent substrate read-out; active compounds read high. P05187. 96,000 compounds, 1.2% hits; in the data active = activation fold above about 2
M1 antagonist: M1 muscarinic receptor (rat) antagonism; 64,000 compounds, 3.4% hits; AID 628; B-score at 10 µM; CHO-M1 cells, Fluo-4 calcium, ACh EC80 antagonist mode; active compounds read low;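 active = calcium fluorescence response, raw or row-and-column corrected B-score, differing from the plate sample mean either way at a set confidence level, mostly lower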
Target sequence (P08482 whole entry, looked up): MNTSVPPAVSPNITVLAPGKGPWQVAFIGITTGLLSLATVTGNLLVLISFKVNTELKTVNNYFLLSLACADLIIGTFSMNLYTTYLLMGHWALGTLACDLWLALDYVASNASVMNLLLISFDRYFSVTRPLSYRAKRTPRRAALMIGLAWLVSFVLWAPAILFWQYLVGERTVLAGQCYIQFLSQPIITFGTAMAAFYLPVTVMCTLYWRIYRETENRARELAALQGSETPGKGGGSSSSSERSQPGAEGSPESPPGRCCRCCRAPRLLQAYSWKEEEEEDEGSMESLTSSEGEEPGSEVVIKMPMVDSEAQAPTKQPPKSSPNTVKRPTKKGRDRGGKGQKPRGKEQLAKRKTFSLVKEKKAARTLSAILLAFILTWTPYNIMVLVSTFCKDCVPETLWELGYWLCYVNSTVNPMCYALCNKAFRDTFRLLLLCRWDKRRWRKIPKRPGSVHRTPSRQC
The depositor's hits bear a star; . = no result shown; ! = repeats disagree. In the library only some 7.6% were active in any assay of this set; here they are far more common.

SMILES	M1 agonist	Cav32 inh	PLAP activator	M1 antagonist
CCCCNC(=O)C(=O)NC(C)CCc1ccccc1 (centres undefined)	.	.	1	.
CCCS(=O)(=O)N1CCN(C(=O)c2cccc(OC)c2)CC1	0.241	0.0386	1.2	0.0135
Clc1cccc(/C=N\Nc2nccs2)c1	.	-0.3	2.1*	.
CCn1nccc1C(=O)Nc1cc(Cl)cc(Cl)c1	.	-3.76*	.	.
COc1ccc(CCNS(=O)(=O)c2ccc3c(c2)OCCO3)cc1OC	-1.24	0.943	0.8	0
CN1CCN(S(=O)(=O)c2ccc(NC(=O)c3ccc(F)cc3)cc2)CC1	0.2	0.635	1	3.46*
C=C(C)Cn1c(SCC#N)nc2ccccc2c1=O	-0.0335	.	1.1	-1
CCOc1cc(NC(=O)c2ccccc2[N+](=O)[O-])c(OCC)cc1NC(=O)CC(C)C	.	0.763	1	.
CC(=O)NC12CC3CC(C1)CC(C(=O)OCC(=O)Nc1ncc(Cl)cc1Cl)(C3)C2	-0.969	-0.119	.	-0.00973
O=C(O)CCCCCCC1C(=O)NC(=O)N1CCC(O)C1CCCCC1 (centres undefined)	-0.0318	0.542	.	1.09
COc1ccc(-c2[nH]ncc2Oc2ccccc2OC)c(O)c1	.	-2.33	2.5*	.
CCOC(=O)c1ccc(NC(=O)N(CC)CC)cc1	-0.0266	0.4	0.9	0.0856
N#Cc1c(N2CCN(C(=O)c3ccccc3)CC2)nc(-c2ccccc2)c2c1CCCC2	.	-4.85*	1.8	.
Cc1oc(-c2ccccc2F)nc1CS(=O)(=O)CC(=O)NCCN(C)C1CCCCC1	-1.49	.	1.6	-1.03
O=C(COc1cccc2ccccc12)NNC(=O)[C@@H]1CCCC[C@@H]1C(=O)O	.	0.0721	2*	.
CC(C)C[C@H](NC(=O)OC(C)(C)C)c1nnc(SCc2cccc(F)c2)o1	0.701	-3.42*	1.2	-1.64
CCC(=O)Nc1ccc(NC(=O)C23CC4CC(CC(C4)C2)C3)cn1	-1.5	0.465	0.9	0.26
COc1ccc(-c2[nH]ncc2-c2cnc(C)s2)c(O)c1	0.0847	-0.474	2.9*	-0.763
O=C1CC(C(=O)O)C2(CCCC2)O1 (centres undefined)	.	-0.147	.	.
Cc1ccc2c(c1)NC(=O)C(CC(=O)NCCCN1CCCCC1C)O2 (centres undefined)	1.62	-1.04	1.2	-0.0901
COc1ccc(N(CC(=O)Nc2cccc(SC)c2)S(C)(=O)=O)cc1	-0.00529	-4.78*	1.5	0.022
O=C(O)C(=O)/C(=C\c1cccc2ccccc12)c1ccc2ccccc2n1	.	-5.49*	1	.
COc1ccc(OC)c(CCNC(=O)CS(=O)(=O)Cc2nc(-c3ccc(C)cc3)oc2C)c1	0.21	-5.93*	1.3	-0.899
COc1cccc(N2CCN(c3ncnc4c3[nH]c3ccc(F)cc34)CC2C)c1 (centres undefined)	7.78*	-6.11*	1.1	-6.13*
Cc1cccc(CN2C(=O)N/C(=C/c3cc(C)n(-c4ccccn4)c3C)C2=O)c1	.	0.227	1	.
SMILES	M1 agonist	Cav32 inh	PLAP activator	M1 antagonist
Cc1ccc(NC(=O)NNC(=O)C2CC(c3cccnc3)=NO2)cc1 (centres undefined)	.	0.0263	2*	.
COc1ccc(/C=C/C(=O)NC(=S)NNC(=O)c2ccco2)cc1	.	-5.35*	.	.
Cn1c(-c2ccc3c(c2)OCO3)cnc1N	0.516	0.301	1.1	-0.517
CC(=N/O)/C(=N\O)c1ccc(C)o1	-0.649	0.0733	1	0.446
Cc1cccc(C)c1NC(=O)C(C)c1ccc(-c2ccccc2)c(F)c1 (centres undefined)	.	-4.31*	0.9	.
Nc1c(C(=O)NCc2ccco2)c2nc3ccccc3nc2n1CCc1ccc(F)cc1	.	.	2*	.
O=C(c1ccc2c(c1)OCO2)N1CCN=C1SCc1ccccc1	-0.885	-5.37*	1.1	-0.437
COCC(=O)n1nc(NCc2ccc(OC)cc2)nc1NCc1ccc(OC)cc1	0.815	-8.92*	1.3	1.23
Cc1ccc(S(=O)(=O)NC(=O)c2ccc(-c3ccc(-c4ccccc4)cc3)o2)c(C)c1	.	-4.3*	.	.
COc1ccc(OC)c(C(=O)CSc2nc3c(c(=O)n(C)c(=O)n3C)n2C(C)C)c1	-1.5	0.207	1	0.0686
CCc1ccc(N(CC(=O)Nc2nc3ccc(C)cc3s2)S(=O)(=O)c2c(C)noc2C)cc1	.	-2.49	1.5	.
CSc1ccc(S(=O)(=O)NCc2ccccc2Cl)cc1	0.786	-4.02*	0.9	-1.12
Cc1ccc(CNC(=O)CSc2nc3ccccc3c3nc(C)nn23)cc1	.	0.00887	1.4	.
CCOC(=O)N1CCC(N2CCN(S(=O)(=O)c3ccc(Cl)cc3)CC2)CC1	.	1.43	2*	.
Cc1ccc(-n2c(C)nn(-c3ncc(C(F)(F)F)cc3Cl)c2=O)cc1	.	-0.544	0.9	.
COc1ccc(C(=O)COc2ccccc2N2C(=O)C3C4C=CC(C4)C3C2=O)cc1 (centres undefined)	.	0.0259	0.7	.
O=C(c1ccc(COc2ccccc2Cl)o1)N1CCN(Cc2ccc3c(c2)OCO3)CC1	2.63	-4.95*	1.3	-0.204
O=C(Nc1ccc2c(c1)OCO2)c1cccc(F)c1	0.384	-0.028	0.9	0.18
Cc1ccc(S(=O)(=O)N(C)c2ccc(OCC(=O)O)cc2)cc1	.	0.302	1.1	.
CC1C(O)=C(c2nc3ccccc3[nH]2)C(=N)N1c1ccccc1 (centres undefined)	-0.0898	0.0423	1.3	0.0356
CCCCOc1ccc(S(=O)(=O)NC(=O)NCc2ccc(OCCC)cc2)cc1	.	-3.54*	.	.
CC(C)(C)N1CC(c2nc3ccccc3n2Cc2ccc(Cl)cc2)CC1=O (centres undefined)	.	-1.12	1.8	.
CCc1ccc(OCc2nnc(NC(=O)c3cccs3)s2)cc1	.	.	1.1	.
COC(=O)Nc1sc2c(c1C(=O)NCc1ccco1)CCC2	-0.375	1.77	1.3	0.331
CC(C)Cn1cc(C(=O)NCCCOC(C)C)c2c3ccccc3n(C)c2c1=O	.	1.22	1	.
SMILES	M1 agonist	Cav32 inh	PLAP activator	M1 antagonist
COc1cccc(-c2nc(CS(=O)CC(=O)NCc3ccc4c(c3)OCO4)c(C)o2)c1 (centres undefined)	-0.0255	-5.01*	1.5	0.677
CCCCN(CC)CCCNC(=O)C1c2ccccc2C(=O)N(C)C1c1cn(C)c2ccccc12 (centres undefined)	.	0.218	2*	.
CCOC(=O)C(C(=O)Nc1ccccc1C)C1CCCCC1 (centres undefined)	.	-0.547	0.8	.
COc1cc(NC(=O)CCn2c(=O)[nH]c3ccsc3c2=O)cc(OC)c1	-0.00807	1.08	.	1.31
CS(=O)(=O)Nc1ccccc1C(=O)Nc1cc(Cl)cc(Cl)c1	.	-0.0183	1.2	.
Clc1cccc(/C=N/Nc2nc(Cl)nc3ccccc23)c1	.	-1.49	1.7	.
CCOC(=O)Cn1cc(C(=O)C2CC2)c2ccccc21	0.84	0.658	1	-0.231
CC1(C)CCC23CC[C@]4(C)C(OC2=O)(C3C1)[C@H]1O[C@H]1C1[C@@]2(C)CC[C@@H](O)C(C)(C)C2CC[C@]14C (some centres undefined)	.	-1.66	.	.
O=C(Nc1cccc(Cl)c1)N(CCN1CCOCC1)Cc1ccccc1F	.	-0.458	1.3	.
CCOC(=O)C1=CN(C)C=C(C(=O)OCC)C1c1ccsc1	0.826	0.804	1.2	2.21*
C[C@H]1CCC[C@@]2(O[C@H](CCO)C[C@H](O)[C@H]2O)O1	.	0.545	.	.
Cc1cc(NC(=O)CCSc2nc(-c3ccco3)cc(C(F)(F)F)n2)n(-c2ccccc2)n1	.	-4.06	.	.
